# In PubChem BioAssay (NCATS):
# Values joined by “and” are separate entries in the source; they are usually repeats but may differ in a detail not shown here. Equal entries are not always repeated. Records with an inconclusive call do not appear. Where a call stands in place of a potency, no number is given. Some structures have more than one record in an assay (separate samples or runs), and their calls can disagree. Active and inactive are the calls of the source. Calls come from the whole dose curve; as a rule, active = well fitted curve in the direction sought with a large enough effect; inconclusive = small, poorly fitted or top-dose-only effect, or another doubt; inactive = no such curve, though single readings can be large; an effect the other way counts as inactive or inconclusive.
# Tests used:
# [1] = Viability qHTS for spleen associated tyrosine kinase inhibitor (SYKi) naive MV4-11 cells (AID 1963823); conditions: MV4-11 AML viability, CellTiter-Glo luminescence, 72 h; series mostly up to 45 µM; note: nearly all actives have a fitted effect of over 40% in size
# Summary of the method: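 qHTS, SYK inhibitor-naive MV4-11; 500 cells/well; 72 hr compound exposure, 37 C; CellTiter-Glo added, 10 min RT; luminescence read.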
# [2] = Viability qHTS for spleen associated tyrosine kinase inhibitor (SYKi) drug resistant MV4-11 cells (AID 1963824); conditions: SYKi-resistant MV4-11 viability, CellTiter-Glo, 72 h; series mostly up to 45 µM; note: nearly all actives have a fitted effect of over 35% in size
# Summary of the method: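 SYK-inhibitor-resistant MV4-11 AML cells were seeded at 500 per well onto compound and cultured 72 hours (37 °C, 5% CO2). CellTiter-Glo was then added, and after 10 min at room temperature, luminescence gave viability.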
# [3] = Quantitative highthroughput screen to assess conditional lethalithy of NOMO1 cells grown in RPMI1640 with untreated serum (RPMI+s) (AID 1963876); conditions: NOMO1 AML cells in RPMI+serum, CellTiter-Glo viability, 48 h; series mostly up to 45.8 µM; note: nearly all actives have a fitted effect of over 35% in size
# Summary of the method: (§1)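 Each medium arm—HPLM with 10% dialyzed FBS, or RPMI1640 with 5 mM glucose and 10% untreated or dialyzed FBS—was screened against an 11-point, 3-fold compound titration for 48 h at 37 °C, with CellTiter-Glo luminescence as endpoint.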
# [4] = Quantitative highthroughput screen to assess conditional lethalithy of NOMO1 cells grown in RPMI1640 with dialyzed fetal bovine serum (RPMI+ds) (AID 1963877); conditions: NOMO1 in RPMI+dialyzed FBS viability, ATP luminescence, 48 h; series mostly up to 45.8 µM; note: nearly all actives have a fitted effect of over 30% in size
# Summary of the method: as §1
# [5] = Quantitative highthroughput screen to assess conditional lethalithy of NOMO1 cells grown in Human Plasma-Like Medium with dialyzed fetal bovine serum (HPLM+ds) (AID 1963878); conditions: NOMO1 AML cells in HPLM+ds, CellTiter-Glo viability, 48 h; series mostly up to 45.8 µM; note: nearly all actives have a fitted effect of over 35% in size
# Summary of the method: as §1
# [6] = Quantitative highthroughput screen to assess conditional lethalithy of P12 Ichikawa cells grown in Human Plasma-Like Medium with dialyzed fetal bovine serum (HPLM+ds) (AID 1963879); conditions: ATP luminescence, 48 h; Potency: viability; series mostly up to 45.8 µM; note: nearly all actives have a fitted effect of over 35% in size
# Summary of the method: as §1
# [7] = Quantitative highthroughput screen to assess conditional lethalithy of P12 Ichikawa cells grown in RPMI1640 with untreated serum (RPMI+s) (AID 1963881); conditions: ATP luminescence, 48 h; Potency: viability; series mostly up to 45.8 µM; note: nearly all actives have a fitted effect of over 35% in size
# Summary of the method: as §1
# [8] = Quantitative highthroughput screen to assess conditional lethalithy of SEM cells grown in Human Plasma-Like Medium with dialyzed fetal bovine serum (HPLM+ds) (AID 1963882); conditions: SEM B-ALL cells in HPLM+ds, CellTiter-Glo viability, 48 h; series mostly up to 45.8 µM; note: nearly all actives have a fitted effect of over 35% in size
# Summary of the method: as §1
# [9] = Quantitative highthroughput screen to assess conditional lethalithy of SEM cells grown in RPMI1640 with unreated serum (RPMI+s) (AID 1963883); conditions: SEM B-ALL cells, CellTiter-Glo viability, 48 h; series mostly up to 45.8 µM; note: nearly all actives have a fitted effect of over 35% in size
# Summary of the method: as §1
# [10] = Quantitative highthroughput screen to assess conditional lethalithy of SEM cells grown in RPMI1640 with dialyzed fetal bovine serum (RPMI+ds) (AID 1963884); conditions: SEM B-ALL cells, RPMI+dialyzed FBS, CellTiter-Glo viability, 48 h; series mostly up to 45.8 µM; note: nearly all actives have a fitted effect of over 35% in size
# Summary of the method: as §1
# [11] = Cellular viability qHTS for adrenocortical cancer (ACC) cell line SW-13 (AID 1963989); conditions: SW-13 ACC cells viability, CellTiter-Glo, 48 h; activity (max response): stronger effect = lower value; note: nearly all actives have a fitted effect of over 65% in size;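 for activity (max response): cells grown in serum-free medium with ITS supplement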
# Summary of the method: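 48 h treatment, SW-13 in ITS/DMEM serum-free; doses up to 46 uM; readout CellTiter-Glo luminescence; curve fit four-parameter logistic.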
# [12] = Cellular viability qHTS for adrenocortical cancer (ACC) cell line NCI-H295R (AID 1963990); conditions: CellTiter-Glo ATP luminescence, 48 h; series mostly up to 46.1 µM; note: nearly all actives have a fitted effect of over 60% in size
# Summary of the method: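 Compound titrations (up to 46 uM final) are applied to NCI-H295R cultures for 48 h at 37C. Viable cell number is estimated by CellTiter-Glo signal, normalised to DMSO and doxorubicin controls.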
# [13] = Quantitative highthroughput screen to assess conditional lethalithy of P12 Ichikawa cells grown in RPMI1640 with dialyzed fetal bovine serum (RPMI+ds) (AID 1963880); conditions: ATP luminescence, 48 h; Potency: P12-Ichikawa viability; series mostly up to 45.8 µM; note: nearly all actives have a fitted effect of over 35% in size
# Summary of the method: as §1
# Potency is the fitted concentration of half-maximal effect.
SMILES,Potency [1],Potency [2],Potency [3],Potency [4],Potency [5],Potency [6],Potency [7],Potency [8],Potency [9],Potency [10],activity (max response) [11],Potency [12],Potency [13],Potency [11]
Cn1cnc(=N)c2[nH]cnc21,inactive,inactive,7.43 µM (active),6.62 µM (active),4.69 µM (active),7.43 µM (active),7.43 µM (active),3.32 µM (active),2.35 µM (active),3.32 µM (active),5.87% (inactive),inactive,–,–
Cc1c(C(=O)Nc2ccc(N3C[C@@H](C)O[C@@H](C)C3)nc2)cccc1-c1ccc(OC(F)(F)F)cc1,inactive and 16.6 µM (active),inactive and 7.42 µM (active),5.26 µM (active),11.8 µM (active),3.32 µM (active),2.35 µM (active),–,2.96 µM (active),–,2.35 µM (active),-4.43% (inactive),10 µM (active),4.18 µM (active),–
O=C(Nc1ccccc1Br)N[C@@H]1CCN(c2ccc(C(F)(F)F)cn2)C1,14.8 µM (active),23.5 µM (active),inactive,inactive,inactive,inactive,–,inactive,inactive,inactive,–,inactive,inactive,–
O=c1cc(O)c(Cl)c[nH]1,inactive,inactive,7.43 µM (active),8.33 µM (active),5.26 µM (active),7.43 µM (active),8.33 µM (active),–,–,–,20.2% (inactive),inactive,14.8 µM (active),–
OCCC#Cc1nc(-c2ccc(F)cc2)c(-c2ccncc2)n1CCCc1ccccc1,20.6 µM (active),10.3 µM (active) and 11.8 µM (active),inactive,inactive,inactive,inactive,–,–,inactive,18.7 µM (active),–,–,inactive,–
CN(C)c1nc(N(C)C)nc(N(C)C)n1,inactive,inactive,inactive,inactive,inactive,inactive,–,inactive,inactive,inactive,-1.75% (inactive) and -4.21% (inactive),inactive,inactive,–
NC(=O)c1cccc(-c2cc(Nc3ccc(OC(F)(F)F)cc3)ncn2)c1,10.3 µM (active) and 5.25 µM (active),9.2 µM (active) and 5.9 µM (active),inactive,inactive,inactive,inactive,inactive,–,–,–,–,–,inactive,15.8 µM (active)
CCc1cccc2c3c([nH]c12)C(CC)(CC(=O)O)OCC3 (stereo unspecified),inactive,inactive,inactive,inactive,inactive,inactive,inactive,–,–,–,7.18% (inactive),inactive,inactive,–
CN1CCC(=C2c3ccccc3CC(=O)c3sccc32)CC1,26.3 µM (active),23.7 µM (active) and 20.9 µM (active),inactive,inactive,inactive,inactive,inactive,inactive,inactive,inactive,-6.42% (inactive) and -1.59% (inactive),inactive,–,–
Cc1cc(CN2CCN(c3c(Br)cnc4nc(-c5ccc(N6CCN(C)CC6)cc5)[nH]c34)CC2)no1,0.0231 µM (active),29.1 nM (active) and 105 nM (active),inactive,1.05 µM (active),16.6 µM (active),1.05 µM (active),0.935 µM (active),0.935 µM (active),0.743 µM (active),0.743 µM (active),–,28.2 µM (active),–,31.6 µM (active)
N#Cc1c(C2CCNCC2)cc(-c2c(O)cccc2OCC2CC2)nc1N,5.9 µM (active),6.61 µM (active),inactive,inactive,inactive,inactive,inactive,–,–,–,–,11.2 µM (active),inactive,28.2 µM (active)
Cc1ccc2c(=O)c3cccc(CC(=O)O)c3oc2c1C,2.95 µM (active),0.934 µM (active),inactive,inactive,inactive,inactive,inactive,–,–,–,-13.4% (inactive),inactive,inactive,–
COC(=O)Nc1cc(Nc2cc(NC3CC3)c3ncc(C#N)n3n2)c(Cl)c(N2CCN(C)CC2)c1,0.417 µM (active),0.662 µM (active),9.33 µM (active),7.41 µM (active),16.6 µM (active),20.9 µM (active),–,4.17 µM (active),2.63 µM (active),2.34 µM (active),–,2.24 µM (active),11.7 µM (active),2.82 µM (active)
COc1cc2c(Oc3ccc(NC(=O)C4(C(=O)Nc5ccc(F)cc5)CC4)cc3F)ccnc2cc1OCCCN1CCOCC1,inactive and 2.6 nM (active),0.0037 µM (active),11.8 µM (active),5.9 µM (active),13.2 µM (active),1.48 µM (active),2.35 µM (active),–,–,–,–,2.82 µM (active),1.66 µM (active),3.16 µM (active)
C[C@@H](NCCCc1cccc(C(F)(F)F)c1)c1cccc2ccccc12,10.6 µM (active),13.3 µM (active) and 7.42 µM (active),inactive,inactive,inactive,inactive,–,inactive,–,inactive,–,5.17 µM (active) and 8.91 µM (active),inactive,20.6 µM (active) and 25.1 µM (active)
COC(=O)C1=C(C)NC(C)=C(C(=O)OCCCN2CCC(c3ccccc3)(c3ccccc3)CC2)C1c1cccc([N+](=O)[O-])c1 (stereo unspecified),4.68 µM (active) and 8.41 µM (active),4.68 µM (active) and 7.5 µM (active),inactive,inactive,inactive,–,inactive,inactive,inactive,–,–,7.08 µM (active) and 8.2 µM (active),inactive,5.62 µM (active) and 13 µM (active)
CC#C[C@]1(O)CC[C@H]2[C@@H]3CCC4=CC(=O)CCC4=C3[C@@H](c3ccc(N(C)C)cc3)C[C@@]21C,18.6 µM (active),21.1 µM (active) and 16.6 µM (active),6.62 µM (active),7.43 µM (active),8.33 µM (active),9.35 µM (active),–,–,–,–,–,20.6 µM (active) and 25.1 µM (active),–,–
CCc1ccc(C(=O)Nc2cc(CN3CCN(C)CC3)cc(C(F)(F)F)c2)cc1C#Cc1cnc2ccnn2c1,2.59 µM (active) and 2.06 µM (active),3.66 µM (active) and 1.84 µM (active),inactive,inactive,inactive,inactive,–,–,–,–,–,7.94 µM (active),–,10 µM (active)
N#Cc1c(N(CC(=O)O)CC(=O)O)sc(C(=O)O)c1CC(=O)O,inactive,inactive,inactive,inactive,inactive,16.6 µM (active),–,13.2 µM (active),–,–,0.42% (inactive),inactive,–,–
Cc1ncc([N+](=O)[O-])n1CCO,inactive,inactive,inactive,inactive,inactive,–,inactive,inactive,inactive,–,-0.254% (inactive),inactive,inactive,–
Fc1ccc(CNc2ncnc3ccc(F)cc23)cc1,2.06 µM (active),1.84 µM (active),inactive,inactive,inactive,–,–,inactive,inactive,inactive,–,–,11.8 µM (active),–
CCOc1ccccc1OCCNC(C)Cc1ccc(OC)c(S(N)(=O)=O)c1 (stereo unspecified),inactive,inactive,inactive,inactive,inactive,–,inactive,inactive,inactive,inactive,–,–,inactive,–
